# Measurements taken from PubChem BioAssay (Tox21).
# Inconclusive results are not listed. A number with no mark means an inactive call. Calls of active or inactive are those of the source. Unless noted, the call rests on the fitted dose curve; in most records, active means well fitted cell-killing curve with a large enough effect in the repeat runs; inconclusive means weak or mixed curves, or effect the other way; inactive means no such curve, though single readings can be large or run the other way.
# Experiment: qHTS assay to identify small molecule antagonists of the peroxisome proliferator-activated receptor gamma (PPARg) signaling pathway - cell viability counter screen (AID 743194); further: nearly all actives have a fitted effect of over 55% in size
# Conditions: PPARg-bla HEK293H viability, CellTiter-Glo luminescence, 17 h, co-treated with 50 nM rosiglitazone; series mostly up to 62.6 µM; activity change, negative = cytotoxicity: at the top concentration
# How it was run: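 Cytotoxicity counter screen in PPARg-bla HEK293H cells, same wells as reporter assay. Compounds plus 50 nM rosiglitazone (final) for 17 h at 37 C, then viability read by CellTiter-Glo luminescence.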
# On the % scale 0 is the no-effect control and ±100 the full control effect.
row,Compound,"activity change, negative = cytotoxicity"
1,CCC/C=C/CO,-9.92%
2,C/C(=N\O)[C@@H](C)NCC(C)(C)CN[C@H](C)/C(C)=N/O,17.5%
3,O=Cc1ccc(O)c(O)c1O,4.81%
4,Cc1c[nH]c(=S)[nH]c1=O,-14.6%
5,CC(=O)O[C@H]1CC[C@@]2(C)C(=CC[C@@H]3[C@@H]2CC[C@]2(C)C(C(C)=O)=CC[C@@H]32)C1,4.37%
6,CCCC(CCC)(C(=O)OCC)C(=O)OCC,9.22%
7,CCC(=O)c1ccc2c(c1)N(CCCN(C)C)c1ccccc1S2,-17.3%
8,CC[C@H]1CC[C@H](NCc2cc3c(cc2OC)[C@H]2C[C@H]2C(=O)N3C)[C@H](c2ccccc2)N1,1.98%
9,Cc1onc(-c2ccccc2)c1C(=O)Cl,-7.56%
10,Cc1c(N)cccc1N,32.2% [at 81.1 µM]
11,CCCOc1ccc2c(c1)CC[C@@H]1[C@@H]2CC[C@]2(C)C(OC)CC[C@@H]12 (some centres not stated),-0.473%
12,CCCS(=O)c1ccc2nc(NC(=O)OC)[nH]c2c1 (configuration not stated),-0.763%
13,Cc1nc(-c2ccccn2)ncc1C(=O)Nn1cc(C)c2cc(F)ccc21,16.9%
14,CC1=NN(c2cc(Cl)c(S(=O)(=O)O)cc2Cl)C(=O)C1N=Nc1ccc(S(=O)(=O)O)cc1 (configuration not stated),-15.7%
15,Cc1cn([C@@H]2O[C@H](CO)[C@@H](O)[C@@H]2F)c(=O)[nH]c1=O,7.83%
16,CCCCCCOc1ccc(N)cc1,1.66%
17,Nc1ccc2ccccc2c1S(=O)(=O)O,-2.05% [at 81.1 µM]
18,COC(=O)/C=C(/C)N,13.8%

row,Compound,"activity change, negative = cytotoxicity"
1,O=C(CCCl)NCc1ccccc1,-10.7%
2,N#CSCC(=O)O,-5.99%
3,CN1CCN(N)CC1,5.06%
4,CN1CCC[C@@H]1Cc1c[nH]c2ccc(CCS(=O)(=O)c3ccccc3)cc12,0.173%
5,CCCCCCn1c(=O)c2c(ncn2C)n(C)c1=O,-1.63%
6,CCc1cc2cc(OC)c(OC)cc2c(Cc2ccccc2)n1,17.5%
7,CCCC1CCC(=O)O1 (configuration not stated),5.78%
8,CCOc1ccc(NS(=O)(=O)c2ccc(N)cc2)nn1,15.5%
9,Cc1cc(NS(=O)(=O)c2ccc(N)cc2)nc(C)n1,7.43%
10,OCc1ccccc1O,11.8%
11,COC(=O)N[C@H](C(=O)N[C@@H](Cc1ccccc1)[C@@H](O)CN(Cc1ccc(-c2ccccn2)cc1)NC(=O)[C@@H](NC(=O)OC)C(C)(C)C)C(C)(C)C,8.31%
12,CN(C)C(=O)NC1(c2ccccc2)CCN(CCC[C@]2(c3ccc(Cl)c(Cl)c3)CCCN(C(=O)c3ccccc3)C2)CC1,-20% [at 29.1 µM]
13,O=C(C(Cl)Cl)N1CCOC12CCCCC2,-17.4%
14,CN(C)CC[C@@H](c1ccc(Cl)cc1)c1ccccn1,7.47%
15,CCOC(=O)c1cc(=O)c2c(OCC(COc3cccc4oc(C(=O)OCC)cc(=O)c34)OC(=O)[C@@H](N)CCCCN)cccc2o1,-0.636%
16,NC(=O)NS(=O)(=O)c1ccc(Cl)cc1,-1.43%
17,CC(Oc1c(Cl)cccc1Cl)C1=NCCN1 (configuration not stated),-29%
18,CC(C)C(=O)OCC(C)(C)C(O)C(C)C (configuration not stated),-1.98% [at 81.1 µM]

# Experiment: qHTS assay for small molecule agonists of the antioxidant response element (ARE) signaling pathway (AID 743202; active means well fitted activation curve with a large enough effect in the signal ratio in the repeat runs, not every such curve was filed as active; the % refers to the signal ratio; further: potency means the concentration at half of the fitted maximal effect)
# Conditions: HepG2 ARE-bla reporter, beta-lactamase FRET, 16 h; series mostly up to 73.3 µM; activation: at the top concentration
# How it was run: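 ARE-bla HepG2 cells (beta-lactamase reporter under the antioxidant response element), plated 5 hours, then exposed to compounds 16 hours at 37 C. LiveBLAzer B/G FRET substrate added for 2 hours at room temperature; fluorescence intensity read.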
Compound,activation,Potency
CCC/C=C/CO,2.01%,–
C/C(=N\O)[C@@H](C)NCC(C)(C)CN[C@H](C)/C(C)=N/O,-12.9%,–
O=Cc1ccc(O)c(O)c1O,–,23.7 µM (active)
Cc1c[nH]c(=S)[nH]c1=O,-4.49%,–
CC(=O)O[C@H]1CC[C@@]2(C)C(=CC[C@@H]3[C@@H]2CC[C@]2(C)C(C(C)=O)=CC[C@@H]32)C1,–,23.7 µM (active)
CCCC(CCC)(C(=O)OCC)C(=O)OCC,-1.57%,–
Cc1onc(-c2ccccc2)c1C(=O)Cl,2.64%,–
CC1=NN(c2cc(Cl)c(S(=O)(=O)O)cc2Cl)C(=O)C1N=Nc1ccc(S(=O)(=O)O)cc1 (configuration not stated),-1.16%,–
Cc1cn([C@@H]2O[C@H](CO)[C@@H](O)[C@@H]2F)c(=O)[nH]c1=O,-7.08%,–
CCCCCCOc1ccc(N)cc1,6.33%,–
Nc1ccc2ccccc2c1S(=O)(=O)O,–,12.4 µM (active)
COC(=O)/C=C(/C)N,-12.3%,–
O=C(CCCl)NCc1ccccc1,-4.74%,–
N#CSCC(=O)O,7.59%,–
CN1CCN(N)CC1,-5.04%,–
CN1CCC[C@@H]1Cc1c[nH]c2ccc(CCS(=O)(=O)c3ccccc3)cc12,0.384%,–
CCCCCCn1c(=O)c2c(ncn2C)n(C)c1=O,19.2%,–
CCc1cc2cc(OC)c(OC)cc2c(Cc2ccccc2)n1,-4%,–
CCCC1CCC(=O)O1 (configuration not stated),-7.15%,–
CCOc1ccc(NS(=O)(=O)c2ccc(N)cc2)nn1,-6.96%,–
Cc1cc(NS(=O)(=O)c2ccc(N)cc2)nc(C)n1,9.61%,–
O=C(C(Cl)Cl)N1CCOC12CCCCC2,–,34.4 µM (active)
CN(C)CC[C@@H](c1ccc(Cl)cc1)c1ccccn1,-4.94%,–
CCOC(=O)c1cc(=O)c2c(OCC(COc3cccc4oc(C(=O)OCC)cc(=O)c34)OC(=O)[C@@H](N)CCCCN)cccc2o1,4.54%,–
NC(=O)NS(=O)(=O)c1ccc(Cl)cc1,8.83%,–
CC(C)C(=O)OCC(C)(C)C(O)C(C)C (configuration not stated),-4.05% [at 94.8 µM],–

# Experiment: qHTS assay for small molecule agonists of the antioxidant response element (ARE) signaling pathway - cell viability counter screen (AID 743203; calls by dose curve; further: nearly all actives have a fitted effect of over 55% in size)
# Conditions: ARE-bla HepG2 viability, CellTiter-Glo luminescence, 16 h; series mostly up to 73.3 µM; viability change, negative = cytotoxic: at the top concentration
# How it was run: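 Compounds in DMSO were pinned onto ARE-bla HepG2 cells plated 5 hrs earlier at 2,000 cells/well. Sixteen hours later at 37C/5% CO2, CellTiter-Glo was added and luminescence measured after 30 min at room temperature.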
row,Compound,"viability change, negative = cytotoxic"
1,CCC/C=C/CO,0.52%
2,CC1CN(c2ccccc2)NC1=O (configuration not stated),14.6%
3,C/C(=N\O)[C@@H](C)NCC(C)(C)CN[C@H](C)/C(C)=N/O,9.92%
4,O=Cc1ccc(O)c(O)c1O,8.14%
5,Cc1c[nH]c(=S)[nH]c1=O,-1.47%
6,CCCC(CCC)(C(=O)OCC)C(=O)OCC,7.8%
7,CC[C@H]1CC[C@H](NCc2cc3c(cc2OC)[C@H]2C[C@H]2C(=O)N3C)[C@H](c2ccccc2)N1,-5.84%
8,Cc1onc(-c2ccccc2)c1C(=O)Cl,7.33%
9,Cc1c(N)cccc1N,4% [at 94.8 µM]
10,CCCOc1ccc2c(c1)CC[C@@H]1[C@@H]2CC[C@]2(C)C(OC)CC[C@@H]12 (some centres not stated),-2.88%
11,CCCS(=O)c1ccc2nc(NC(=O)OC)[nH]c2c1 (configuration not stated),-20.1%
12,Cc1nc(-c2ccccn2)ncc1C(=O)Nn1cc(C)c2cc(F)ccc21,14.5%
13,CC1=NN(c2cc(Cl)c(S(=O)(=O)O)cc2Cl)C(=O)C1N=Nc1ccc(S(=O)(=O)O)cc1 (configuration not stated),-11.3%
14,Nc1ccc2ccccc2c1S(=O)(=O)O,-1.65% [at 94.8 µM]
15,COC(=O)/C=C(/C)N,3.54%
16,O=C(CCCl)NCc1ccccc1,2.85%
17,N#CSCC(=O)O,13.9%
18,CN1CCN(N)CC1,11%
19,CN1CCC[C@@H]1Cc1c[nH]c2ccc(CCS(=O)(=O)c3ccccc3)cc12,8.09%
20,CCCCCCn1c(=O)c2c(ncn2C)n(C)c1=O,12.5%
21,CCCC1CCC(=O)O1 (configuration not stated),7.32%
22,CCOc1ccc(NS(=O)(=O)c2ccc(N)cc2)nn1,-0.0619%
23,Cc1cc(NS(=O)(=O)c2ccc(N)cc2)nc(C)n1,6.66%
24,OCc1ccccc1O,15%
25,COC(=O)N[C@H](C(=O)N[C@@H](Cc1ccccc1)[C@@H](O)CN(Cc1ccc(-c2ccccn2)cc1)NC(=O)[C@@H](NC(=O)OC)C(C)(C)C)C(C)(C)C,6.52%
26,O=C1Nc2ccc([N+](=O)[O-])cc2C1=O,-2.96%
27,O=C(C(Cl)Cl)N1CCOC12CCCCC2,-15.8%
28,CN(C)CC[C@@H](c1ccc(Cl)cc1)c1ccccn1,13%
29,CC(Oc1c(Cl)cccc1Cl)C1=NCCN1 (configuration not stated),-8.7%
30,CC(C)C(=O)OCC(C)(C)C(O)C(C)C (configuration not stated),2.21% [at 94.8 µM]
